Data published in PubChem BioAssay.
Activity calls are given as the source filed them.

How the values were obtained:
[1] = system: PRMT1 (protein arginine N-methyltransferase 1); assay: small molecules binding arginine methyltransferase PRMT1 – biochemical, small-molecule microarray, 635 nm fluorescence, primary screen (AID 1088); conditions: higher = more signal;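 also: binding of Prmt1 protein to compounds spotted on small-molecule microarray slides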
[2] = growth effects on S. cerevisiae YJM789 – YJM789 clinical isolate, OD600, 24 h, basal, primary screen (AID 1089); conditions: higher = more signal, called active from +8 up or from −8 down;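 also: growth of clinical yeast isolate S. cerevisiae YJM 789 seeded 1000 cells per well; test concentration not given here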
[3] = S. pombe growth modifiers, basal conditions – strain 972, OD600, 24 h, no modulator, primary screen (AID 1090);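 also: basal condition with compound alone and no growth modifier present; test concentration not given here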; conditions: S. pombe 972 growth, higher = more signal, called active from +8 up or from −8 down
[4] = budding yeast growth modifiers under rapamycin – strain BY4716, OD600, 96 h, primary screen (AID 1091); also: test concentration not given here; conditions: S. cerevisiae BY4716 + rapamycin, higher = more signal, called active from +8 up or from −8 down
[5] = biological target: Torsin-1A-interacting protein 2 (Homo sapiens) (UniProt Q8NFQ8); assay: small molecules binding lysate-expressed LULL1 – cell lysate, human LULL1 lysate, 635/667 nm fluorescence, primary screen (AID 1092); conditions: small-molecule microarray, hLULL1 lysate binding, 635 nm fluorescence; higher = more signal;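 also: probe is lysate of COS7 cells overexpressing human LULL1; score merges per-feature 667 nm fluorescence with signal-to-noise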
[6] = optical density change of DRC41 E. coli – strain DRC41, OD650, 24 h, E. coli filamentation project, primary screen (AID 1093);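 also: MC1000 strain lacking acrAB efflux and sulA so SOS filamentation is blocked; test concentration not given here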; conditions: E. coli DRC41 growth, higher = more signal, called active from +8 up or from −8 down
[7] = probe aLefty2 binding to arrayed compounds – biochemical, biotinylated probe, 635/667 nm fluorescence, primary screen (AID 1094); conditions: small-molecule microarray, higher = more signal;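 also: score merges spot fluorescence near 667 nm with spot signal-to-noise ratio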
[8] = system: Noggin (protein binding on small-molecule microarray); assay: small molecules binding Noggin protein – biochemical, 635/667 nm fluorescence, primary screen (AID 1095); conditions: 635 nm fluorescence, higher = more signal;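 also: score merges 667 nm feature fluorescence with signal to noise over triplicate slides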
[9] = biological target: Neurogenic locus notch homolog protein 3 (Homo sapiens) (UniProt Q9UM47); assay: small molecules binding NOTCH3 protein – biochemical, 635/667 nm fluorescence, primary screen (AID 1096); conditions: small-molecule microarray, 635 nm fluorescence, higher = more signal
[10] = probe aEGFR binding to arrayed compounds – biochemical, biotinylated probe, 635/667 nm fluorescence, primary screen (AID 1097); conditions: small-molecule microarray, higher = more signal;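 also: probe is a biotinylated anti-EGFR antibody binding compounds printed on slides; score combines fluorescence near 667 nm and signal to noise of each spot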
[11] = system: Plasmodium falciparum Sir2 (PF13_0152, Sir2A); assay: Plasmodium falciparum Sir2A binding compounds – biochemical, small-molecule microarray, 635 nm fluorescence, primary screen (AID 1098); conditions: fluorescence 635 nm, higher = more signal;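 also: score merges spot fluorescence intensity with its signal-to-noise ratio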
[12] = probe aDKK1 binding to arrayed compounds – biochemical, biotinylated probe, 635/667 nm fluorescence, primary screen (AID 1099); conditions: small-molecule microarray, higher = more signal;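 also: score merges 667nm spot fluorescence with signal to noise across triplicate slides; reference of the scale not given here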
[13] = probe aCHRDL2 binding to arrayed compounds – biochemical, biotinylated probe, 635/667 nm fluorescence, primary screen (AID 1100); conditions: small-molecule microarray, higher = more signal
[14] = change in splice reporter luminescence, either direction, cell-based, HEK293, spliceosome inhibition project, primary screen (AID 1101); conditions: HEK293 splicing luciferase reporter, 24 h, higher = more signal, called active from +8 up or from −8 down;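 also: HEK293 cells carrying a splicing-competent luciferase reporter gene; test concentration not given here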
[15] = biological target: Fibroblast growth factor 10 (Homo sapiens) (UniProt O15520); assay: compounds binding fibroblast growth factor 10 – biochemical, small-molecule microarray, 635 nm fluorescence, primary screen (AID 1102); conditions: FGF10 binding, fluorescence 635 nm, higher = more signal
[16] = system: glycogen synthase kinase-3 (GSK3A per assay name; protocol says GSK3B); assay: compounds binding glycogen synthase kinase-3 – biochemical, small-molecule microarray, 635 nm fluorescence, GSK3A, primary screen (AID 1103); conditions: fluorescence 635 nm, higher = more signal; also: the record names both GSK3A and GSK3B
[17] = biological target: Epidermal growth factor receptor (Homo sapiens) (UniProt P00533); assay: compounds binding epidermal growth factor receptor – biochemical, small-molecule microarray, 635 nm fluorescence, primary screen (AID 1104); conditions: EGFR binding, higher = more signal;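 also: score merges 667 nm emission intensity with spot signal to noise over triplicate slides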
[18] = biological target: Follistatin-related protein 3 (Homo sapiens) (UniProt O95633); assay: compounds binding follistatin-related protein 3 – biochemical, small-molecule microarray, 635 nm fluorescence, primary screen (AID 1105); conditions: FSTL3 binding, higher = more signal;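 also: score merges emission near 667 nm and signal to noise per printed spot across three slides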
[19] = biological target: Dickkopf-related protein 1 (Homo sapiens) (UniProt O94907); assay: small molecules binding DKK1 protein – biochemical, small-molecule microarray, 635 nm fluorescence scan, primary screen (AID 1106); conditions: higher = more signal;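 also: score merges emission near 667 nm with signal to noise over three replicate slides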
[20] = system: Inhibin beta A chain (activin A); assay: small molecules binding activin A – biochemical, small-molecule microarray, 635 nm fluorescence scan, primary screen (AID 1107); conditions: INHBA, higher = more signal;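 also: mouse activin A protein probed at 4.33 µg/mL on printed slides; score merges bound-protein fluorescence near 667 nm with spot signal-to-noise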

Fibroblast growth factor 10 (Homo sapiens), sequence (O15520 whole entry, looked up): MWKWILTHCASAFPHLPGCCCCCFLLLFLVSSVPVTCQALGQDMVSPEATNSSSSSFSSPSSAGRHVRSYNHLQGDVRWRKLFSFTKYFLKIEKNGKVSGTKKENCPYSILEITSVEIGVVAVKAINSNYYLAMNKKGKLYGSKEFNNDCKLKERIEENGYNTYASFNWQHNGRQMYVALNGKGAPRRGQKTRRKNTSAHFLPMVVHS
Neurogenic locus notch homolog protein 3 (Homo sapiens), sequence (Q9UM47 whole entry, looked up): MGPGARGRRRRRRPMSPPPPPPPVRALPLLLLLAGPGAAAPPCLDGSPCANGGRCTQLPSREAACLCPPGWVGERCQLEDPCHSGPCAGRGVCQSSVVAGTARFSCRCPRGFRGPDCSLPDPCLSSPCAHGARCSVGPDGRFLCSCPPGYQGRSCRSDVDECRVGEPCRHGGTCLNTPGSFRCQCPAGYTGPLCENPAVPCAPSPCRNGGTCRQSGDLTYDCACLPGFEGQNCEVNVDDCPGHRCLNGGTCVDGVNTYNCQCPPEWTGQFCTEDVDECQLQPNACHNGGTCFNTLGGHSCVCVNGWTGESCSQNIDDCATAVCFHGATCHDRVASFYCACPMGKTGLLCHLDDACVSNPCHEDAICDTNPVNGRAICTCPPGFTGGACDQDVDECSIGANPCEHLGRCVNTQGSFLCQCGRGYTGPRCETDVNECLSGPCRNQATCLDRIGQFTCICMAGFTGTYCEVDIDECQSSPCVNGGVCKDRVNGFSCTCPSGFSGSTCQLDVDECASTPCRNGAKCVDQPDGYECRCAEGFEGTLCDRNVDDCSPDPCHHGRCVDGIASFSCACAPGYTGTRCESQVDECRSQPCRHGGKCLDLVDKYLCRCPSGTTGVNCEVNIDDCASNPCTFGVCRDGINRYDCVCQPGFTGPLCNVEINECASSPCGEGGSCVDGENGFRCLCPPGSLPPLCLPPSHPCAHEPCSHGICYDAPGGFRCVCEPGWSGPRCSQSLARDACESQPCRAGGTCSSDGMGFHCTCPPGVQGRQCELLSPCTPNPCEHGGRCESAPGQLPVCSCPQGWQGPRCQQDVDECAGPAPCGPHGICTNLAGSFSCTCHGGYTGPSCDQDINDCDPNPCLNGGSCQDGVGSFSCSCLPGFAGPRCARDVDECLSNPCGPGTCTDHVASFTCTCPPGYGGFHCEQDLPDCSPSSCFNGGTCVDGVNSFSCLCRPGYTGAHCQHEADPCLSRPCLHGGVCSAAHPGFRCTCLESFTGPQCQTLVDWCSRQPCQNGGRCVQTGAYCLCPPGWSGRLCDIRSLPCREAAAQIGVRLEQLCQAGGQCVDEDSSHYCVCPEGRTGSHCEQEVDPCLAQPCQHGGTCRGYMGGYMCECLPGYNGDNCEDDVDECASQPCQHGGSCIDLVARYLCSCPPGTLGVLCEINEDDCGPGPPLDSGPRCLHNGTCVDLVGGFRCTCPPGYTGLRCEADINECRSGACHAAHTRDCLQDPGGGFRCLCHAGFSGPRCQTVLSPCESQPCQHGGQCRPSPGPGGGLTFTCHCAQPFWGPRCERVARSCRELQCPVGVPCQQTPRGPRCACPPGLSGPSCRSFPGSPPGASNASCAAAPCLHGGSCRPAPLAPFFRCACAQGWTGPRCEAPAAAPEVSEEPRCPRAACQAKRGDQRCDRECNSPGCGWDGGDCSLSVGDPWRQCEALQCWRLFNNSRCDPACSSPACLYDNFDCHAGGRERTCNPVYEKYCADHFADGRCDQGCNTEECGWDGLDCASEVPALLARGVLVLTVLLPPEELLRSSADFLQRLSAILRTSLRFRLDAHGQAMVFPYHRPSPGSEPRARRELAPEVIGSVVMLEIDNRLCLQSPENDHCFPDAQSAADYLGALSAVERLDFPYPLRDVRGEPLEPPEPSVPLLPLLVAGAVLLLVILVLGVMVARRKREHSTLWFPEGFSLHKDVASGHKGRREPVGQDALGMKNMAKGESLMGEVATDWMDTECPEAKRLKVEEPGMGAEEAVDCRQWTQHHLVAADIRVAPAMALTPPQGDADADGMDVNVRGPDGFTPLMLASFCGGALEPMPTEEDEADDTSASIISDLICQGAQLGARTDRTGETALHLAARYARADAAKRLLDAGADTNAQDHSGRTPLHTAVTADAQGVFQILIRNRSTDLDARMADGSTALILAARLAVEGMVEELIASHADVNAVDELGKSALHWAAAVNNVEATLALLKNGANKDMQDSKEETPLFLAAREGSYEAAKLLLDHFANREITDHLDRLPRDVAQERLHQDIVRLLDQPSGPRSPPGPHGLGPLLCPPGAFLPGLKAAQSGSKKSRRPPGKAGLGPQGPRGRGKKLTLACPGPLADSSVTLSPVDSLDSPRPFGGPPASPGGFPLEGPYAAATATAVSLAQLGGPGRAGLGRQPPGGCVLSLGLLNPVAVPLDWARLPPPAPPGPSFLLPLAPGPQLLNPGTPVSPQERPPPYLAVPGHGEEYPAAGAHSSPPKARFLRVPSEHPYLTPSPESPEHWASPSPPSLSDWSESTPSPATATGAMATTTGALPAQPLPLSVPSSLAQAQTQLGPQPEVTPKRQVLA
Epidermal growth factor receptor (Homo sapiens), sequence (P00533 whole entry, looked up): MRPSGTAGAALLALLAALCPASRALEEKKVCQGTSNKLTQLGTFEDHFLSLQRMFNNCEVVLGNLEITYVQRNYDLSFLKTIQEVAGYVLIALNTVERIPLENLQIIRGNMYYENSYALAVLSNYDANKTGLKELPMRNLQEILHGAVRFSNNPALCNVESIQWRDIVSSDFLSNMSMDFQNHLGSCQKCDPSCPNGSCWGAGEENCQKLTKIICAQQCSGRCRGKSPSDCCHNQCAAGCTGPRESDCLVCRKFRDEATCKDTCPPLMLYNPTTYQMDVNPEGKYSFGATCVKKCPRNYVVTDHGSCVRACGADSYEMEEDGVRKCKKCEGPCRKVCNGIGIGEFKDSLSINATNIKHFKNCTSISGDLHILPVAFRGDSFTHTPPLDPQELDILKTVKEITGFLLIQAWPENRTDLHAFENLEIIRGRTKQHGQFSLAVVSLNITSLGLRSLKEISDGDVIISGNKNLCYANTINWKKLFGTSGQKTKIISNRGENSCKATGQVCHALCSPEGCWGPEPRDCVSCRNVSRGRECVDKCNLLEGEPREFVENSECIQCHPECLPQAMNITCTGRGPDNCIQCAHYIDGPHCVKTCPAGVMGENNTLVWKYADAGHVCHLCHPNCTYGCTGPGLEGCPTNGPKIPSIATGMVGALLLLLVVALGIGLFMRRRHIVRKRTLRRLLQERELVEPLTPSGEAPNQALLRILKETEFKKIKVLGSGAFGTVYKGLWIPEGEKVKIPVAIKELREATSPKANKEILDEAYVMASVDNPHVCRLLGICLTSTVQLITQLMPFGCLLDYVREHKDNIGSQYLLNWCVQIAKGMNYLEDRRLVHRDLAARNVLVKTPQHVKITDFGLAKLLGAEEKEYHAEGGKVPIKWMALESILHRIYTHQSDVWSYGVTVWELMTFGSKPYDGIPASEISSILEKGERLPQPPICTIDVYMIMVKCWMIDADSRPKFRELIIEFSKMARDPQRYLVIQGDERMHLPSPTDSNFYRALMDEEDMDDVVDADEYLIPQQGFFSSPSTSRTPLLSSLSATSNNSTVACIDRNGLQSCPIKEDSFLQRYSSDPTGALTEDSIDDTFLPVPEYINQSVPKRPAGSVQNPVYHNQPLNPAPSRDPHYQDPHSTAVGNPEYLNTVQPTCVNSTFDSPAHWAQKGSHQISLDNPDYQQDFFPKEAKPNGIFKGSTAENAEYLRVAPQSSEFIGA
Torsin-1A-interacting protein 2 (Homo sapiens), sequence (Q8NFQ8 whole entry, looked up): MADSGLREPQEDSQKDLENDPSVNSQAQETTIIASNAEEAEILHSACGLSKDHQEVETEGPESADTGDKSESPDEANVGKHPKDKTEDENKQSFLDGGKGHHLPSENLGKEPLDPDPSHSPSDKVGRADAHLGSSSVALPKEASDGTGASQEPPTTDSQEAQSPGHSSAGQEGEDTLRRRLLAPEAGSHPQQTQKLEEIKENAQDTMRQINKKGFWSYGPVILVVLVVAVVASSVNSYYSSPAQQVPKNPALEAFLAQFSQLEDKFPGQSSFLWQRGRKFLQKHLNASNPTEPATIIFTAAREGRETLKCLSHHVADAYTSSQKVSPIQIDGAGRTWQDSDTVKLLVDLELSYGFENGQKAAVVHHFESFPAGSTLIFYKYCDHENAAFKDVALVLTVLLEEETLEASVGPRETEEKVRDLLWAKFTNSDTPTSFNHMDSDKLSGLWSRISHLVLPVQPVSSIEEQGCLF
Dickkopf-related protein 1 (Homo sapiens), sequence (O94907 whole entry, looked up): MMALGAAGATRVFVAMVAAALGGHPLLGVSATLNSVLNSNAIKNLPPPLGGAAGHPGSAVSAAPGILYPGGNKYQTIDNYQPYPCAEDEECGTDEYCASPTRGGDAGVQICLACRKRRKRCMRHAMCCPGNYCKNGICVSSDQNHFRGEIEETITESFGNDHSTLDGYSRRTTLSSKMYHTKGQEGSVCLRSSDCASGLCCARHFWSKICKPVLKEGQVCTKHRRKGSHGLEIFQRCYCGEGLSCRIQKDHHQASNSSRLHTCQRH
Follistatin-related protein 3 (Homo sapiens), sequence (O95633 whole entry, looked up): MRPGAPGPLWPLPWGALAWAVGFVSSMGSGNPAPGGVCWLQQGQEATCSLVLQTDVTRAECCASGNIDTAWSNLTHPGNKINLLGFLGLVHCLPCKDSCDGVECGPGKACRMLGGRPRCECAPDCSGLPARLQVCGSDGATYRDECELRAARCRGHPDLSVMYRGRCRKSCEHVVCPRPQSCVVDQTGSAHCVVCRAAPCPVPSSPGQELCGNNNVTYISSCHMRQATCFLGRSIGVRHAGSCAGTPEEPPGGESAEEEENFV

| Compound | composite z-score [1] | z-score [2] | z-score [3] | z-score [4] | composite z-score [5] | z-score [6] | composite z-score [7] | composite z-score [8] | composite z-score [9] | composite z-score [10] | composite z-score [11] | composite z-score [12] | composite z-score [13] | z-score [14] | composite z-score [15] | composite z-score [16] | composite z-score [17] | composite z-score [18] | composite z-score [19] | composite z-score [20] |
| --- | --- | --- | --- | --- | --- | --- | --- | --- | --- | --- | --- | --- | --- | --- | --- | --- | --- | --- | --- | --- |
| [N-]=[N+]=Nc1ccccc1C[C@]1(C(=O)N2CCCCC2)COC(c2ccc(OCCCO)cc2)=N1 | 1.54 | 1.73 (inactive) | -1.72 (inactive) | 32.7 (active) | 3.18 | 1.75 (inactive) | -0.0631 | 0.753 | 1.08 | -0.0828 | -0.315 | 0.149 | 0.89 | -0.806 (inactive) | 1.28 | 1.3 | -0.214 | 0.615 | -0.482 | 1.01 |
| NC(=O)[C@@H]1[C@H]2C(=O)O[C@H](c3ccccc3)[C@H](c3ccccc3)N2[C@H](c2ccc(OCCO)cc2)[C@@]12C(=O)Nc1ccc(C#CC3=CCCCC3)cc12 | 1.55 | 0.529 (inactive) | 0.544 (inactive) | 2.91 (inactive) | 2.08 | 1.69 (inactive) | 0.0209 | 1.35 | 0.951 | -0.0343 | 1.36 | -0.134 | -0.233 | -0.857 (inactive) | 1.21 | 1.32 | 0.544 | 0.588 | 0.372 | 0.357 |
| O=c1cccc(-c2ccccc2Cl)o1 | 0.023 | -0.871 (inactive) | -0.463 (inactive) | 2.12 (inactive) | 0.551 | -0.252 (inactive) | -0.127 | 0.466 | -0.691 | -0.139 | -0.462 | -0.0639 | -0.456 | 0.477 (inactive) | 0.425 | 0.0083 | 0.0031 | -0.0893 | 0.157 | 0.747 |
| COc1ccc(C#Cc2ccc3c(c2)[C@]2(C(=O)N3)[C@H](c3ccc(O)cc3)N3[C@H](c4ccccc4)[C@H](c4ccccc4)OC(=O)[C@H]3[C@@H]2C(=O)N2CCc3cc(OC)c(OC)cc3C2)cc1 | 1.54 | 1.74 (inactive) | 0.921 (inactive) | 1.93 (inactive) | 3.04 | -0.0389 (inactive) | -0.189 | 1.68 | 1.07 | -0.0381 | 1.46 | -0.157 | -0.208 | 1.34 (inactive) | 0.768 | 1.26 | 0.469 | 0.853 | 0.31 | 0.155 |
| COCCCNC(=O)[C@@]1(Cc2ccccc2)N=C(c2ccc(OCCCO)cc2)O[C@H]1c1ccccc1CN=[N+]=[N-] | 1.56 | -0.201 (inactive) | 0.351 (inactive) | 0.463 (inactive) | 3.16 | 1.06 (inactive) | 0.277 | 0.445 | 1.05 | 0.163 | 0.47 | 1.09 | 1.32 | -0.469 (inactive) | 0.807 | 1.28 | -0.105 | 0.859 | -0.172 | 0.384 |
| C=CCN(Cc1ccccc1)C(=O)C(c1cccs1)N(C(=O)/C=C\C(=O)O)c1ccc(CCOCCO)cc1 (stereo not given) | -0.133 | -1.22 (inactive) | 0.246 (inactive) | -0.391 (inactive) | -0.288 | 1.01 (inactive) | -0.209 | -1.51 | -1.36 | -0.32 | 1.33 | -0.291 | 0.486 | -1.2 (inactive) | -2.15 | -1.28 | -1.43 | -1.27 | -2.18 | -0.753 |
| CCCC[C@H]1C[C@@H]1[C@@H]1N(P(=O)(c2ccccc2)c2ccccc2)C[C@@](O)(c2ccccc2)CC12CC2 | 0.761 | -0.841 (inactive) | -7.02 (inactive) | 32.9 (active) | 3.06 | -0.931 (inactive) | 0.356 | -0.695 | -0.317 | 0.0144 | 0.17 | 1.12 | 1.28 | -0.644 (inactive) | -0.295 | 0.0826 | -0.678 | 0.21 | -1.51 | 0.973 |
| COCCOC(=O)N1C(=O)[C@@]2(c3ccccc31)[C@H](C(N)=O)[C@H]1C(=O)O[C@H](c3ccccc3)[C@H](c3ccccc3)N1[C@@H]2c1ccc(O)cc1 | 1.38 | -1.19 (inactive) | -1.3 (inactive) | 0.695 (inactive) | 3.1 | 0.628 (inactive) | -0.166 | -0.32 | 0.129 | -0.171 | 0.784 | -0.566 | 0.481 | -0.726 (inactive) | 0.0392 | -0.0985 | -0.458 | 0.292 | -0.0601 | 0.0565 |
| CC(C)(C)OC(=O)CC[C@]1(C(=O)NCCN2CCOCC2)COC(c2ccc(OCCCO)cc2)=N1 | 1.47 | 0.57 (inactive) | 0.41 (inactive) | -0.342 (inactive) | 3.4 | 0.99 (inactive) | -0.0984 | 1.05 | 1.03 | -0.0656 | 0.706 | 0.0968 | 0.465 | -0.686 (inactive) | 1.42 | 0.743 | -0.422 | 0.683 | -0.105 | 0.295 |
